Bioassay records: PubChem, National Center for Advancing Translational Sciences (NCATS)
Rows were chosen to be rich in hits. Some 5.4% of all compounds tested hit in one or more screens of this group.
ALOX12 inhib: qHTS Assay for Inhibitors of 12-hLO (12-human lipoxygenase) | Polyunsaturated fatty acid lipoxygenase ALOX12 (Homo sapiens), P18054 | purified 12-hLO, xylenol orange hydroperoxide absorbance | 150,000 tested, 0.12% active | Potency, µM (highest dose often 57.1 µM), actives largely listed as inhibitors; note: nearly all actives have a fitted effect of over 55% in size
Target sequence (P18054 whole entry, looked up): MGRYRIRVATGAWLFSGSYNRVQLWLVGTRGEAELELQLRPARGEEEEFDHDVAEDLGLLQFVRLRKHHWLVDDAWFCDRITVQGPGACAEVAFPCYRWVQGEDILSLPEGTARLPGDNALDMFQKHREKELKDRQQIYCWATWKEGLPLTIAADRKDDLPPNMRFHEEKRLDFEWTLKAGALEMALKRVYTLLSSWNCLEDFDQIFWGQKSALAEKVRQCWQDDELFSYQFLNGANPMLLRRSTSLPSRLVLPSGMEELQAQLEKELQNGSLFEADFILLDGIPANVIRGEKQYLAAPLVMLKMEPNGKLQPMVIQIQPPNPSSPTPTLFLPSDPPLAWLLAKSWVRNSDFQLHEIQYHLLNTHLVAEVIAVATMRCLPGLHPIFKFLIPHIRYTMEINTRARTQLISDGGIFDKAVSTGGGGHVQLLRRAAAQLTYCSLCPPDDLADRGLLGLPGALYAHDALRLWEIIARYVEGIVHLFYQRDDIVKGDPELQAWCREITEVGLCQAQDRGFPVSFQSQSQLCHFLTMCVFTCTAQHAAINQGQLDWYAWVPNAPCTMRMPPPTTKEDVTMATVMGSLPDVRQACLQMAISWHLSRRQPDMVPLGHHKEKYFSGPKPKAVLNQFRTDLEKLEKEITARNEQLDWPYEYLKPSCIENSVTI
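Lipoxygenase turnover measured by absorbance at 573 and 405 nm after Fe-XO development. Human 12hLO 150 nM, arachidonate 40 uM, pH 7.0 Hepes buffer with detergent; 15 min compound preincubation, 30 min reaction.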
IMPase inh: qHTS Assay for Identifying the Cell-Membrane Permeable IMPase Inhibitors | Inositol monophosphatase 1 (Rattus norvegicus), P97697 | CHO-M1 cells, IP1 accumulation, HTRF TR-FRET ratio | inhibition (IP1 accumulation), % at 46.1 µM | 120,000 tested, under 10 active | AID 901, 2007; active = well fitted curve in the direction sought with a large enough effect in the signal ratio, not every such curve was filed as active; inconclusive = small, poorly fitted or top-dose-only effect, or a change in a side signal; inactive = no such curve, though single readings can be large or run the other way; the % refers to the signal ratio;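 note: cells stimulated with carbachol in lithium chloride buffer; higher means more IMPase inhibition seen as more IP1 and lower FRET ratio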
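Cellular IMPase inhibition is scored as a rise in cytosolic IP1, detected by competitive TR-FRET between d2-labelled IP1 and a europium anti-IP1 antibody. M1-expressing CHO cells were stimulated with carbachol for 30 min at 37C, with lithium (50 mM LiCl) present in the buffer.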
IMPase Li cell: qHTS Assay for Identifying the Cell-Membrane Permeable IMPase Inhibitors: Potentiation with Lithium. AID 1457, 2008. CHO-M1 cells, IP1 TR-FRET (IP-One), carbachol + lithium. 210,000 tested, 0.35% active. Potency, µM (top dose mostly 59.4 µM), usual class: inhibitors;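 note: IP1 builds up when IMPase is blocked and the TR-FRET signal falls; nearly all actives have a fitted effect of over 50% in size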
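CHO-M1, 2000 cells/well, 16–30 h culture; cpd + low Li+, 30 min 37C; lysis with d2-IP1/Eu-anti-IP1 Ab, 10 min RT; TR-FRET 665/620 ratio and 620 channel; AC50 via Hill.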
PNC assembly inh: High Content Assay for Compounds that inhibit the Assembly of the Perinucleolar Compartment; activity change (PNC), negative = inhibition, % at 10 µM; PC3M PTB-GFP, PNC prevalence imaging, 16 h; stronger effect = lower value; 140,000 tested, 3.1% active; AID 2417, 2010;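 active = readout at or below -70, meaning at least 70% loss of cells showing the perinucleolar compartment, a nuclear body marking cancer cells; inconclusive = readout between -30 and a set limit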
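PC3M cells stably expressing PTB-GFP, 750–1000 cells/well, treated 16 h at 37 °C with compound (23 nl of library stock), in duplicate. After paraformaldehyde fixation and Hoechst stain, imaged at 20x; PNC prevalence scored by image analysis.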
15-hLO-2 inh: qHTS Assay for Inhibitors of 15-hLO-2 (15-human lipoxygenase 2) | Potency, µM (titrated, usually from 57.1 µM), actives largely listed as inhibitors | AID 881, 2007 | Polyunsaturated fatty acid lipoxygenase ALOX15B (Homo sapiens), O15296 | purified 15hLO-2, xylenol orange hydroperoxide absorbance | 110,000 tested, 0.56% active; note: nearly all actives have a fitted effect of over 60% in size
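Enzyme 50 nM, AA 45 uM, 25 mM Hepes pH 7.5 + 0.01% Triton X-100; cpd preinc 15 min RT, rxn 90 min RT; stop/detect with 200 uM XO + 300 uM Fe(II) in 50 mM H2SO4, 30 min; A573/A405.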
HPGD inh: qHTS Assay for Inhibitors of HPGD (15-Hydroxyprostaglandin Dehydrogenase) | 150,000 tested, 4.3% active | purified HPGD, NADH fluorescence kinetic, PGE2 substrate | 15-hydroxyprostaglandin dehydrogenase [NAD(+)] (Homo sapiens), P15428 | AID 894, 2007 | Potency, µM, actives largely listed as inhibitors; active = well fitted inhibition curve with a large enough effect, not every such curve was filed as active; inconclusive = small, poorly fitted or top-dose-only effect, or another doubt; inactive = no such curve, though single readings can be large or run the other way
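NADH formation kinetics: reaction with 30 uM PGE2 and 1 mM NAD+ (final), 20 nM enzyme, Tris-HCl pH 8 with Tween 20, after 15 min compound preincubation at room temperature. Fluorescence change, last versus first of five reads.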
A number is an active result; - = inactive; ? = inconclusive; . = not tested or not shown; [ ] = another dose, or the depositor's remark. Unless noted, calls come from the whole dose curve; as a rule, active = well fitted curve in the direction sought with a large enough effect; inconclusive = small, poorly fitted or top-dose-only effect, or another doubt; inactive = no such curve, though single readings can be large; an effect the other way counts as inactive or inconclusive.

SMILES	ALOX12 inhib	IMPase inh	IMPase Li cell	PNC assembly inh	15-hLO-2 inh	HPGD inh
Cc1[nH]n(-c2ccccc2)c(=S)c1C=Nc1cccc([N+](=O)[O-])c1	32µM	-	-	-	10µM	8.9µM
CCCCOc1ccc(C(=O)N(Cc2ccc(C(C)C)cc2)C2CCS(=O)(=O)C2)cc1 (stereo not given)	.	-	.	.	.	.
O=C(CCSc1nnc2ccccn12)Nc1ccc(F)cc1	-	-	-	-	-	-
COC(=O)[C@@]1(Cc2ccccc2)[C@H]2c3cc(C(=O)N(C)C)n(Cc4ccc(S(C)(=O)=O)cc4)c3C[C@H]2CN1C(=O)c1ccccc1	-	.	-	.	-	-
Cc1cnc(CNc2ncnc3ccc(-c4ccccc4C(F)(F)F)cc23)cn1	.	.	-	.	-	.
CCOC(=O)c1cc(-c2ccc(C#N)cc2)nc2c1c(C)nn2CCC#N	-	-	?	-111.3	-	?
Cc1nn(C)c2ncc(C(=O)c3cc(F)ccc3O)cc12	-	-	-	-	-	-
Cc1cc2cc(CNC(=O)c3cc4ccccc4o3)ccc2n1C	-	-	-	-	-	7.1µM
CCOC(=S)N/C(=N\S(=O)(=O)c1ccc(C)cc1)c1ccccc1	-	-	-	-	-	25µM
O=C1c2ccccc2C(=O)N1CCCCSc1nc2ccccc2o1	-	-	-	-	-	25.1µM
CN1C[C@H](c2ccccc2)C(O)([C@]2(c3ccccc3)CN(C)C[C@@H](c3ccccc3)C2=O)[C@H](c2ccccc2)C1 (stereo not given in full)	-[11.4 µM]	.	-	.	-[11.4 µM]	-
CSc1ccc(/C=C2/C(C)=C(CC(=O)O)c3cc(F)ccc32)cc1	-[0.00818 µM]	.	-	.	?	-
CCOC(=O)C1=C(Cc2ccc(F)cc2)C(=O)c2ccccc2C1=O	?	-	-	?	?	7.9µM
O=C(CCC(=O)Nc1ccc(F)cc1)N/N=C/c1ccncc1	.	.	-	.	.	.
N#C/C(=C(/O)CCl)c1nnc2n1CCCCC2	.	.	-	.	.	.
COc1ccc(CCNC(=O)C2CCN(Cc3nc(-c4cccc(Cl)c4)oc3C)CC2)cc1OC	-	-	-	-83.4	-	-
CC(=O)c1sc(NC(=O)c2ccccc2C)nc1C	.	.	-	.	.	.
O=S(=O)(c1ccc(Cl)cc1)c1nc(-c2ccccc2Br)oc1N1CCOCC1	.	-	.	.	.	.
COc1ccc(-n2c(N)c(C(=O)NCc3cccnc3)sc2=S)cc1	-	-	?	-	-	-
S=c1[nH]nc(-c2ccccc2)n1/N=C/c1ccc(-c2ccccc2Cl)o1	-	.	-	-100.4	.	3.16µM
CC1(C)CC(=O)C(=Cc2cn(CCC#N)nc2-c2ccc(F)cc2)C(=O)C1	-	.	-	?	.	20µM
CC(C)COC[C@H](CN(Cc1ccccc1)c1ccccc1)N1CCCC1	-	-	-	.	-	-
CC1CC(C)CN(S(=O)(=O)c2ccc(NC(=O)C3COc4ccccc4O3)cc2)C1 (stereo not given)	-	-	-	-122	.	-
CCCCC/C=C\C\C=C/C=C/C=C/[C@@H](SCC(N)C(=O)O)[C@@H](O)CCCC(=O)O (stereo not given in full)	-	.	-	.	.	-
Cc1noc(/C=C/c2ccco2)c1S(=O)(=O)N1CCC(C(=O)N2CCc3ccccc3C2)CC1	-	-	-	-	?	20µM
SMILES	ALOX12 inhib	IMPase inh	IMPase Li cell	PNC assembly inh	15-hLO-2 inh	HPGD inh
COc1cccc([C@@H]2Oc3ccc(Br)cc3C(=O)[C@H]2OC(=O)Nc2ccc(OC(F)F)cc2)c1	.	.	-	.	.	-
O=C(OC1CCOC1=O)c1cc(-c2cccc(Br)c2)nc2ccccc12 (stereo not given)	.	.	-	.	.	.
CCCCn1c2ccccc2c2nnc(SCC(=O)Nc3ccc(NC(C)=O)cc3)nc21	.	-	.	.	.	.
COCCn1c(=O)c(-c2cccs2)nc2cnc(Oc3ccc(OC)cc3)nc21	-	.	-	.	-	?
CN(C)c1ncc2nc(-c3ccccc3)c(=O)n(-c3ccccc3)c2n1	.	.	?	.	-	.
Cc1ccsc1/C=N/NC(=O)c1cc(-c2ccncc2)nc2ccccc12	-	.	-	-109.0	.	-
CCOC(=O)c1c(C)n(C)c2ccc(OCC(O)CN3C(=O)c4ccccc4S3(=O)=O)cc12 (stereo not given)	-	-	-	-	-	-
O=C(NNc1ccc([N+](=O)[O-])cc1)C1CC2CCCC(C1)C2=O (stereo not given)	-	-	-	-109	?	-
CC1(C)CC(=O)C(=Cc2cn(-c3ccccc3)nc2-c2ccc(Cl)cc2)C(=O)C1	-	-	-	-	?	1.1µM
O=C(NC(=S)NCCO)c1sc2ccccc2c1Cl	.	.	-	.	.	.
Nc1c2c(nc3ccccc13)CCC[C@H]2O	-	-	.	.	-	.
O=C(Cn1cnc2c(nnn2Cc2ccc(F)cc2)c1=O)NCc1ccco1	-	-	-	-	.	16µM
COc1ccc(CC(=O)Nc2ccc(-c3noc(-c4cc(OC)c(OC)c(OC)c4)n3)cc2)cc1	-	-	-	-100.0	.	?
COc1ccc(OC)c(NC(=O)c2cc(-c3ccc(C)cc3O)n[nH]2)c1	-	-	-	-	-	-
O=C(NCc1nc2ccccc2[nH]1)c1cccs1	-	-	-	-87	-	-
Cc1cccc(C(=O)CC(=O)c2cc(Cl)ccc2O)c1	-	-	-	-	-	16µM
O=C(NC1CCCCCCC1)c1ccc(CNc2c(N3CCOCC3)c(=O)c2=O)cc1	-	-	-	-	.	17.8µM
O=c1c(-c2cccs2)nc2cnc(N3CCNCC3)nc2n1CCc1ccccc1	.	.	-	.	-	.
N#CCCn1cc(/C=N/O)c(-c2ccc(F)cc2)n1	-	-	-	-	-	-
C=CCNC(=S)Nc1sc2c(c1C(=O)OCC)CC(C)(CC)OC2 (stereo not given)	-	.	-	-100	.	-
Cc1ccc(C)c(NC(=O)CN2C(=O)c3cccc4cccc2c34)c1	.	-	.	.	.	.
CCN(CC)C(=O)CSc1nc(N)c2c3c(sc2n1)CC(C)CC3 (stereo not given)	-	-	-	-	-	14µM
CCC(=O)Nc1sc(C(=O)OC)c(C)c1C(=O)OC	-	-	-	?	-	22µM
O=c1c(-c2ccccc2)nc2cnc(N3CCNCC3)nc2n1-c1ccccc1	.	.	-	.	-	.
O=C(OCc1nnc(-c2ccccc2)o1)c1ccco1	-	-	-	-	-	8.9µM
O=C(Nc1cccc2cccnc12)[C@@H]1[C@@H](C(=O)O)[C@H]2CC[C@@H]1O2	-[11.4 µM]	.	-	.	-[11.4 µM]	-
